Assay results reported in PubChem BioAssay (NCI).
About 83,000 compounds went through this panel and 20% of them were active in at least one assay; those are over-represented in the sample as a whole.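 Testing used 96-well plates and a 48-hour single-concentration exposure. Example: -40 means 40% of the starting cells died.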 Unmarked numbers belong to inactive results. The source made the active and inactive calls. Rule for the calls: active = growth percent below 10; inactive = the rest.

Columns and labels:
Experiment in all cases: NCI-60 one-dose screen, 48 h (100 = growth as untreated, 0 = no growth, -100 = all killed)
Conditions in all cases: 10 µM unless noted
NCI-H23 lung = system: NCI-H23 lung
NCI-H226 lung = system: NCI-H226 lung
NCI-H322M lung = system: NCI-H322M lung
HOP-62 NSCLC = system: HOP-62 NSCLC
NCI-H460 lung = system: NCI-H460 lung
HOP-92 NSCLC = system: HOP-92 NSCLC
NCI-H522 lung = system: NCI-H522 lung
A549/ATCC NSCLC = system: A549/ATCC NSCLC
786-0 renal = system: 786-0 renal
COLO 205 colon = system: COLO 205 colon

SMILES	growth (NCI-H23 lung)	growth (NCI-H226 lung)	growth (NCI-H322M lung)	growth (HOP-62 NSCLC)	growth (NCI-H460 lung)	growth (HOP-92 NSCLC)	growth (NCI-H522 lung)	growth (A549/ATCC NSCLC)	growth (786-0 renal)	growth (COLO 205 colon)
COc1ccc(CN2c3ccccc3Sc3ccccc32)cc1F	30.7%	45.6%	43%	20.4%	5.41% (active)	50.4%	4.53% (active)	21.9%	22.5%	-32.9% (active)
Cn1ccnc1C(=O)/C=C/c1ccc(CC(=O)Nc2cc(C(F)(F)F)cc(C(F)(F)F)c2)cc1	85.4%	91.4%	73.2%	85.9%	55.3%	87%	77.4%	60.1%	65.6%	98.3%
O=C1NC2(Nc3ccccc31)C(=O)Nc1c(Cl)cc(Cl)cc12 (stereo not given)	104%	93.8%	110%	84.7%	102%	106%	103%	110%	103%	119%
O=CN1N=C(c2cccc(Nc3ccnc4cc(Cl)ccc34)c2)CC1c1ccccc1 (stereo not given)	4.34% (active)	38.3%	71.8%	37.2%	7.29% (active)	18.9%	-25.8% (active)	21.3%	18.9%	-40.9% (active)
COC1=CC(c2ccc[nH]2)=N/C1=C\c1[nH]c(C)c(C(=O)OC(C)C)c1C	-43.4% (active)	-27.4% (active)	-28.2% (active)	-21.4% (active)	0.0375% (active)	-33% (active)	-58.2% (active)	-21.2% (active)	-41.9% (active)	-80.5% (active)
CCCCCCCCCCCCCCCCOCCCOP(=O)(O)C1CCCN(O)C1=O (stereo not given)	18.5%	-21.9% (active)	28.6%	11.9%	-9.19% (active)	39.3%	26.2%	17.8%	-10.4% (active)	4.27% (active)
O=S(=O)(NCCNc1nccc(-c2c(-c3ccc(F)c(O)c3)nc3sccn23)n1)c1ccc(O)cc1	54.6%	37.4%	70.8%	78.7%	40%	47.7%	25.4%	35.3%	49.6%	34.7%
COc1ccccc1NC(=O)N=Nc1c(O)[nH]c2ccccc12	89.8%	86.5%	81.2%	98.8%	104%	80.3%	83.2%	95.7%	90.4%	85.2%
CC(=O)n1nc(C(=O)OC(C)(C)c2ccccc2)c2ccccc21	94.2%	85.7%	87.9%	97.3%	100%	94.1%	85.5%	91.8%	96.8%	107%
COC(=O)c1nc(-c2ccccc2)oc1S(=O)(=O)Cc1ccccc1	96.8%	96.1%	98.1%	99.2%	107%	87.2%	38.1%	96.5%	71.4%	-43% (active)
Nc1cc(C(=O)NC[C@H]2CN(c3ccc(N4CCC(C(=O)O)CC4)cc3)C(=O)O2)ccc1Cl	95.1%	100%	107%	99%	103%	98.4%	92%	98.5%	101%	104%
COCCn1cc(-c2csc(-c3cn(C)c4ccc(Br)cc34)n2)c2cccnc21	76.1%	86.4%	74.2%	70.8%	26.8%	65.3%	-35.7% (active)	40.2%	19.8%	46.6%
O=C(Nc1ccc(Oc2cccc(Cl)c2)c(Cl)c1)c1cnccn1	46.1%	64.1%	47.9%	41%	15.7%	62%	12.5%	23.9%	44.6%	12.3%
COC(=O)CC[C@H](C)[C@H]1CC[C@H]2[C@@H]3CC[C@@H]4CC5(CC[C@]4(C)[C@H]3CC(=O)[C@]12C)Nc1ccccc1NC5=NC(C)(C)C (stereo not given in full)	72.8%	65.4%	95.6%	84.3%	85.5%	-2.12% (active)	75.8%	82.3%	81.1%	66.4%
COc1ccc(/C=N\Nc2nc(SCCC(C)C)nc(-c3ccc(OC)cc3)c2C#N)cc1	72.1%	88.9%	80.8%	18.4%	13.9%	63.2%	60.5%	70.9%	-2.8% (active)	68%
N#Cc1nc(-c2ccc(Cl)cc2)oc1S(=O)(=O)N1CCN(c2ccc(F)cc2)CC1	88.6%	94.9%	94%	96.4%	104%	99.3%	65.9%	98.6%	99.5%	102%
CCOc1ccccc1Cn1ccnc1CCc1c(Cl)c(O)cc(O)c1C(=O)OC	95.4%	102%	83%	85.9%	104%	90.4%	76.2%	87.7%	101%	102%
O=S(=O)(Nc1ccc(F)cc1F)c1ccc(-c2cnc(C3CC3)o2)cc1	38%	64.3%	47.4%	39.7%	16.3%	44.4%	13.4%	41.5%	44%	16.2%
c1csc(-c2ccc(CNc3c4ccccc4nc4ccccc34)cc2)c1	38.2%	69%	50.6%	54.6%	12.9%	-2.1% (active)	28.9%	26.7%	30.1%	5.13% (active)
COC(=O)c1nc(-c2ccc(C)cc2)oc1S(=O)(=O)c1cccc(OC)c1	92.6%	87%	93.3%	96.2%	104%	79.6%	33.8%	97.5%	85.2%	-8.96% (active)
COc1ccc(/C=C/C(=O)c2ccc(Nc3ccnc4cc(Cl)ccc34)cc2)cc1	76.2%	123%	131%	72.3%	101%	37.9%	73.3%	103%	72.8%	117%
CC1(C)COB(OCC(C)(C)COB2OCC(C)(C)CO2)OC1	101%	100%	92.2%	108%	107%	87.9%	106%	100%	104%	109%
